Source: ChEMBL document CHEMBL4888484, “Replenishing the malaria drug discovery pipeline: Screening and hit evaluation of the MMV Hit Generation Library 1 (HGL1) against asexual blood stage Plasmodium falciparum ,using a nano luciferase reporter read-out” (2022)
Screen size: about 150,000 compounds; about 540 (0.36%) showed an effect of 50% or more. What follows is part of a selection rich in strong results, with near analogues and random picks from the rest.

system: Plasmodium falciparum; assay: Primary screen in NF54 nanoGlo assay, in single point, at 2uM, 72h; a lower Z score goes with more inhibition; type: functional, Erythrocyte; details: timepoint 72 hour

| SMILES | % Inhibition | Z score |
| --- | --- | --- |
| COc1ccc(C2=C[C@@H](c3cccc(OC)c3)n3ncc(C(=O)Nc4ccccc4)c3N2)cc1 | 6% | -0.59 |
| COc1cccc(S(=O)(=O)N2CCC(OCCOCc3ccccc3)CC2)c1 | 40% | -0.89 |
| COc1cc(C)c2[nH]c3c(c(=O)c2c1)CN(CC(=O)Nc1ccc2c(c1)OCO2)CC3 | 44% | -0.61 |
| CC(C)c1nc(C(=O)N[C@@H](C)C(N)=O)cs1 | -9% | 1.83 |
| COCCCNC(=O)c1ccc(CN2C(=O)CCn3nccc32)cc1 | 13% | -1.46 |
| O=C(NCCOc1ccccc1)NCCOc1ccccc1 | 1% | -0.22 |
| O=C(CC1CCCCC1)NCC1CCN(c2cc(-c3cccnc3)n[nH]2)CC1 | -17% | 1.71 |
| CCN1CCCCc2cc(C(=O)N[C@H]3CCS(=O)(=O)C3)sc21 | -2% | 0.2 |
| CCc1c(C(=O)N2CCC(c3ccnn3CCO)CC2)cnn1-c1cccc(Cl)c1 | -3% | 0.24 |
| O=C(c1ccc(-c2noc(C(F)(F)F)n2)cc1)N1CCC1 | 29% | -3.23 |
| O=C(Cc1ccc2[nH]c(=O)[nH]c2c1)N1CCOC[C@@H]1CC1CCC1 | 2% | -0.19 |
| Cn1ccc(NS(=O)(=O)c2cccc3c2N=S=N3)n1 | -1% | 0.06 |
| O=S(=O)(Nc1cccc2ccccc12)c1cccs1 | 35% | -3.95 |
| CCN(CC)CC(O)COc1c(Br)cc(C(C)(C)c2cc(Br)c(OCC(O)CN(CC)CC)c(Br)c2)cc1Br (stereo unspecified) | 99% | -13.36 |
| COc1ccc(-c2cc3n(n2)C[C@@](C)(C(=O)NCc2ccccc2OC)N(c2ccc(C)cc2)C3=O)cc1 | -4% | 0.55 |
| N[C@H](C(=O)Nc1cncc(Br)c1O)C1CCOCC1 | 10% | -1.45 |
| CC[C@H]1CN2C=NC(N3CCN(C(=O)Cc4ccccc4)CC3)=CC2=N1 | 56% | -2.27 |
| O=c1[nH]c(=O)n(CCS(=O)(=O)c2ccccc2)cc1Cl | -11% | 1.09 |
| O=C1CC[C@H](C(=O)N2CCCCO2)CN1CCN1CCOCC1 | -15% | 1.87 |
| C[C@@H](CO)N(C)S(=O)(=O)[C@H]1C[C@@H]1c1ccc(Br)cc1 | 1% | -0.19 |
| O=C(NCCN1CCOCC1)c1c[nH]c2ccc(Cl)cc2c1=O | 1% | -0.13 |
| CCN1C(=O)c2ccccc2N2C(=O)CC[C@@]12C(=O)Nc1nccs1 | 8% | -0.95 |

| SMILES | % Inhibition | Z score |
| --- | --- | --- |
| COc1ccc(CN(Cc2nnn(C)n2)C2CCCCC2)cc1OC | -7% | 1.05 |
| C[C@H](Nc1ccc(C#N)cn1)c1cccc(-n2cccn2)c1 | 0% | 0.03 |
| Cc1ncsc1Cn1ccn2nc(C(F)(F)F)cc2c1=O | 15% | -1.93 |
| Cc1nn(C)c(Cl)c1NC(=O)OCc1ccc(F)cc1 | 54% | -1.24 |
| COc1cc(Br)c(NC(=O)N(C)CC(C)C)cc1OC | -13% | 1.89 |
| CN(CCCn1ccnc1)C(=O)c1ccnc(N(C)C)c1 | -12% | 1.13 |
| c1ccc2cc(-c3ccc4ccccc4n3)ccc2c1 | 41% | -1.59 |
| Cc1nn(C2CCCC2)c2nc(-c3cccs3)[nH]c12 | -10% | 1.39 |
| CCN(CC)S(=O)(=O)c1ccc2c(c1)nnn2CCNC(=O)Nc1cccc(F)c1 | 26% | -2.96 |
| Cc1cccc(NC(=O)Cn2ccc3ccc(-c4nnc(C)o4)cc32)c1 | 6% | -0.76 |
| CC(=O)Oc1ccc(N2C(=O)[C@@H]3[C@H](Cc4ccccc4)N[C@]4(C(=O)Nc5c4ccc(Cl)c5C)[C@@H]3C2=O)cc1 | -4% | 0.38 |
| CC(=O)Nc1ncc(Br)cc1C | 33% | -0.41 |
| Cc1ccccc1Cn1cnc2c1c(=O)n(C1CCCC1)c(=O)n2-c1ccccc1 | -7% | 0.85 |
| O=C(CCN(CCc1ccccc1)c1nc(C2CC2)nc2ccccc12)Nc1ccccc1 | 0% | -0.06 |
| NC(=O)c1ccccc1NC(=O)C1CCN(c2cc(C3CC3)ncn2)CC1 | 57% | -10.93 |
| Oc1cc(-c2ccc(F)cc2)nn1-c1nc2ccccc2[nH]1 | 36% | -4.09 |
| Cc1cc(CC(=O)N[C@@H](C)c2nc(-c3cccnc3)cs2)no1 | -5% | 0.5 |
| O=C(NC1CC1C1CCCCC1)N1CCCN(C2CCOCC2)CC1 (stereo unspecified) | -16% | 1.42 |
| CC(C)c1nccn1CC(=O)N(C)[C@@H](C)c1ccc(F)c(F)c1 | -1% | 0.13 |
| O=C(NCCCc1ccccc1)c1ccc(CN2C(=O)CCn3nccc32)cc1 | 58% | -2.28 |
| CCOc1nc(-c2cccc(F)c2)n(-c2ccc(NC(=O)Nc3ccc(F)cc3F)cc2)n1 | -9% | 1.18 |
